# According to PubChem BioAssay AID1508600 (Functional Genomics Laboratory (NCATS/FGL), 2020):
# Among all 53,000 sequences or so, about 3,700 (7%) were called active.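 Rule for the calls: active = gene knockdowns whose robust z-score for IL-1 alpha signal is at least 2 or at most -2, so actives lie on both sides; inactive = the rest.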 The entries come from a sample that favours actives as a whole.
# Assay: Components of the Cytosolic LPS Sensing Pathway: Gene Identification via Genome-wide siRNA Screen;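 note: robust z of the log signal after scaling to non-targeting control siRNA wells of the plate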
# Conditions: RAW264.7 macrophages, IL-1a HTRF, actives lie on both sides, screened at 100 nM (by protocol), cells primed 5 h with Pam3CSK4 first
# Method in brief: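 Three distinct siRNAs per gene were tested singly at 100 nM in RAW264.7 macrophages. Following Pam3CSK4 priming and 24 hour LipidA transfection, IL-1a secretion was read by HTRF.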
row,Sequence,z-score
1,GGCGGUUUUAGUGAAUAACTT against Golm1,2.17 (active)
2,GUGCCUUUGUGGUCUUCCUTT against Tmem179,-1.16 (inactive)
3,GGAAGAACUUCAGAAUGCATT against Slirp,-0.627 (inactive)
4,GGAUAAGGACCUCUUCUCUTT against Ubl7,-1.41 (inactive)
5,GGAAGGGCAAGUUAUGAAATT against Fgf14,0.0843 (inactive)
6,GGAGCAUUCAAAUUACAUCTT against Ccni,4.62 (active)
7,GGAGAGACCACCCUUUCAGTT against Fahd2a,-0.432 (inactive)
8,GGACAAAGAGAAUGAUGGATT against Cdc25b,-1.68 (inactive)
9,GGCUUUUAUUUUCUGGGAUTT against Barhl1,2.4 (active)
10,GGGAACCAUCAAUAGGCACTT against Apol7a,0.923 (inactive)
11,GGACCAACUACACACUACGTT against Grik5,0.334 (inactive)
12,GCACCGUGUGACCAUGAACTT against Akt1,3.96 (active)
13,GGUGUUUGGGAAAGGUCUGTT against Trpm1,-1.33 (inactive)
14,CGCGGCAUAAACAUGUAAATT against Gatc,-1.07 (inactive)
15,GGAUCUAUGGACGACCUUCTT against Kcnj10,-0.643 (inactive)
16,GCAACUUGGCUACAAUUACTT against Dct,0.987 (inactive)
17,GGAAGAAAAUCUUGAAGCATT against Ddx51,-0.232 (inactive)
18,GGUUUUAAGUUCUAGGGAATT against Olfr1288,-0.599 (inactive)
19,GGUUGGACUGACUAUCCAUTT against Olfr984,1.02 (inactive)
20,GCCGAUGAUACCAAACCGATT against Oser1,0.151 (inactive)
21,GGAUUAUGGACCUCUUGGUTT against 4930595M18Rik,0.554 (inactive)
22,GGCGAACACUGUCAUGAAUTT against Spin4,3.37 (active)
23,GCAAGAAGGGACACAGUUUTT against Plk1,0.276 (inactive)

row,Sequence,z-score
1,GGAGCCGUACAUCUUACACTT against Abhd1,0.33 (inactive)
2,GGACAGUAUGAAUUUGAAUTT against Lcp1,2.44 (active)
3,CGGUCUUCCCGUGGUUCAATT against Gm5114,-0.992 (inactive)
4,GGGUGUUGAUGUCAUUGUGTT against Dbn1,1.51 (inactive)
5,GGGAAAAUGGCUUAACCGUTT against Siglecg,0.703 (inactive)
6,GGCUCACAGGACCUAUUUCTT against Col6a6,-3.15 (active)
7,GGACUUGAAGAUGUACCAGTT against Il12a,0.427 (inactive)
8,GGUACGAAGUCAAAGUGAATT against Dnmt3l,0.0494 (inactive)
9,GGACACAAAGAAGAAGAGGTT against Tarsl2,0.707 (inactive)
10,CCUUCGUAGUCUUGAUGUGTT against Olfr1179,-0.104 (inactive)
11,GGCACAAGUUGACCAAUAUTT against Rtn1,-0.263 (inactive)
12,GGCCAGGUAUAAAUAUAUATT against Dusp8,4.51 (active)
13,GGCCUCAGCUCACAACAAATT against Sf3b4,-1.71 (inactive)
14,CCAUGUCAGUUACAAUGCGTT against Gja6,1.54 (inactive)
15,GGUAUUAUGACCAGAUUAUTT against Plxnb3,0.736 (inactive)
16,GCUUUACCUGCUCAGAAGCTT against Olfr520,-2.26 (active)
17,GGCCUAGUUCCAGUUAUGCTT against Olfr1093,-1.41 (inactive)
18,GGUAAACAUGAUGUCCCUCTT against A630038E17Rik,0.0317 (inactive)
19,GGCUAUAAUGAACCAGCUGTT against Ubr3,-0.208 (inactive)
20,CGUAGAAGUUGAUGAGUCATT against Numb,-1.05 (inactive)
21,GCCAACAGUAACGGUAUUGTT against Patz1,-2.04 (active)
22,CAUUGUCAUUCUGCUGGCATT against Olfr1249,-0.0752 (inactive)
23,GCGACUCCCACAUACUCAGTT against Muc19,-0.215 (inactive)

row,Sequence,z-score
1,GCUUACUAAGGUGAUAAUGTT against Il17d,0.0918 (inactive)
2,CCAUAGUGUAUCUGACUGGTT against Iqsec1,-0.135 (inactive)
3,GGACCUGAUCUUCAGGUUUTT against Gpc5,1.73 (inactive)
4,GGAAGCGUAAAUAAGUGUCTT against Emp2,0.772 (inactive)
5,GGGCUAUCUUCUGAUUGGCTT against Zp3r,-2.45 (active)
6,GCGGCAAUUCAAAUGAGUCTT against Rnf14,1.2 (inactive)
7,CGGUUUACAUUCCUGACUUTT against Plekho2,1.42 (inactive)
8,GGAGAAAGGAUUAUAGAUGTT against Klk7,0.202 (inactive)
9,GGAUGUCAUCAAUGCUAUGTT against Olfr1022,-0.643 (inactive)
10,GCUCAUGUCAGGAGAGAGUTT against Ocel1,-2.41 (active)
11,GGAUUUGAUUCCGCCAACGTT against Pon2,-2.03 (active)
12,GGGCUACCUCAGUUUAAACTT against Spic,0.763 (inactive)
13,GGGUAUUCAUGAUGUCUUUTT against Kctd6,1.39 (inactive)
14,GGAGAUUGGGAUCAAUUAGTT against Sall3,0.576 (inactive)
15,GGAGAGGUGGUAUUGUUGGTT against Olfr1297,0.29 (inactive)
16,GGACAAGAAAAAGGAUUAGTT against Clptm1,-0.414 (inactive)
17,CGUAUCAACAUCUCAGAAGTT against Pcbp2,-0.632 (inactive)
18,GGAUCUGGAAUCACUGUUUTT against Lmnb2,-0.451 (inactive)
19,GCUCAAAUCGUACAAGUGUTT against Panx1,0.214 (inactive)
20,GGGAAUAAAAAGGAUCACUTT against Rab39,1.27 (inactive)
21,GGAAAAGAAGACCUACACCTT against Ppp1r1c,-2.04 (active)
22,GGUUCAUGAAUGACAAACUTT against Sult4a1,0.383 (inactive)
23,ACUAGACUGAACUACCUGATT against Aim2,0.137 (inactive)
